Measurements reported in the supplement of paper PMC6897291.

Tested on: RIVA
Test: growth inhibition by drug alone (1 - RLU/untreated control) (fraction); higher = stronger inhibition
Conditions: 177Lu-lilotomab satetraxetan 0 ug/ml
Procedure: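 RIVA (RI-1) ABC-DLBCL cells were pretreated or not for 18 h with 0.5 ug/ml 177Lu-lilotomab satetraxetan (600 MBq/mg), washed and seeded (3000 cells/well) on 384-well plates pre-printed with the Selleck Cambridge Cancer Compound library. Viability was read by RealTime-Glo luminescence on days 3-6 after seeding. Effect = 1 - RLU/mean RLU of the 48 untreated no-drug control wells per plate; Bliss score = (M-E)/(1-Fa).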

SMILES | growth inhibition by drug alone (10 nM, time (day): 3) | growth inhibition by drug alone (10 nM, time (day): 4) | growth inhibition by drug alone (10 nM, time (day): 5) | growth inhibition by drug alone (10 nM, time (day): 6) | growth inhibition by drug alone (100 nM, time (day): 3) | growth inhibition by drug alone (100 nM, time (day): 4) | growth inhibition by drug alone (100 nM, time (day): 5) | growth inhibition by drug alone (100 nM, time (day): 6)
COC(=O)Nc1ccc(-c2nc(N3CCOCC3)c3cnn(C4CCN(C(=O)OC)CC4)c3n2)cc1 | 0.0376 | 0.1 | 0.0593 | -0.105 | 0.0485 | 0.0181 | 0.033 | 0.00434
C=CCc1cccc(/C=N/NC(=O)CN2CCN(Cc3ccccc3)CC2)c1O | -0.0454 | 0.0184 | -0.0886 | -0.379 | -0.195 | -0.0942 | -0.0824 | -0.181
CC1(CN2CCC(n3c(=O)[nH]c4ccccc43)CC2)OCc2ccccc2-n2cccc21 (stereo not given) | -0.0853 | -0.102 | -0.143 | -0.225 | -0.307 | -0.303 | -0.319 | -0.374
CC(C)n1c(/C=C/C(O)CC(O)CC(=O)O)c(-c2ccc(F)cc2)c2ccccc21 (stereo not given) [Fluvastatin sodium (Lescol)] | -0.148 | -0.159 | -0.189 | -0.293 | -0.27 | -0.311 | -0.385 | -0.508
Nc1ncn([C@H]2C[C@H](O)[C@@H](CO)O2)c(=O)n1 [Decitabine] | 0.201 | 0.0484 | -0.0488 | -0.367 | 0.168 | 0.0495 | -0.00108 | -0.0694
